Hits are enriched below; roughly 6.2% of the tested compounds scored in any of these assays.
KB-V1 MDR tox: qHTS assay for MDR1-selective chemotherapeutics: Primary screen using the drug-selected MDR subline cells KB-V1; Potency, µM (series often up to 46.1 µM), usual class: cytotoxic; 400,000 compounds, 3.4% hits; KB-V1 MDR cells viability, CellTiter-Glo, 72 h; further: on the % scale 0 is the no-effect control and ±100 the full control effect; nearly all actives have a fitted effect of over 60% in size
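Luminescent ATP read-out (CellTiter-Glo, 10 min) measures survival of drug-selected KB-V1 MDR cells after 72 h, 37 degrees C compound exposure. Medium: phenol-red-free DMEM, 10% FBS. Values from fitted concentration-response curves.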
S2 tox: Viability Counterscreen for Primary qHTS for Inhibitors of ATXN expression; S2 cells (HEK-293 line with an ATXN2-luciferase reporter) viability, CellTiter-Fluor protease fluorescence, 24 h; Potency, µM (highest dose often 56.7 µM), usual class: cytotoxic; 400,000 compounds, 0.49% hits; AID 651635, 2014; further: nearly all actives have a fitted effect of over 40% in size
ATXN2 expr inh: Primary qHTS for Inhibitors of ATXN expression; Potency, µM (top dose mostly 57 µM), for the others: top-dose activity change, negative = inhibition, most hits filed as inhibitors; 360,000 compounds, 0.72% hits; HEK-293 ATXN2-luciferase reporter, luminescence, 24 h; AID 1745845, 2022; further: on the % scale 0 is the no-effect control and ±100 the full control effect; nearly all actives have a fitted effect of over 55% in size
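qHTS (up to 57 uM final) was run with 24 h compound exposure of reporter cells at 37 °C. Each well was multiplexed: SteadyGlo luminescence measured ATXN2-luciferase expression after a fluorogenic Gly-Phe-AFC viability readout (25 uM final).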
HT1080NT lethal: qHTS for induction of synthetic lethality in tumor cells producing 2HG: qHTS for the HT-1080-NT fibrosarcoma cell line | HT-1080-NT fibrosarcoma viability, CellTiter-Glo ATP luminescence, 48 h | 360,000 compounds, 1.6% hits | Potency, µM (doses to about 46.1 µM), inactives show top-dose activity, negative = less viability, usual class: cytotoxic | AID 686970, 2013;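 further: NT is the 2HG producing partner of a matched IDH1 knockdown line; 0% = DMSO-treated cells and -100% = media-only wells without cells; nearly all actives have a fitted effect of over 55% in size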
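Viability of the 2HG-overproducing fibrosarcoma line after 48 hours of compound exposure at 37 degrees C was determined by luminescence with CellTiter-Glo, and concentration-effect curves were then fitted and categorized.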
KB-3-1 tox: qHTS assay for MDR1-selective chemotherapeutics: Primary screen using the parental adenocarcinoma cell KB-3-1; Potency, µM (series often up to 46.1 µM), usual class: cytotoxic; KB-3-1 viability, CellTiter-Glo ATP luminescence, 72 h; 400,000 compounds, 1.4% hits; further: on the % scale 0 is the no-effect control and ±100 the full control effect; nearly all actives have a fitted effect of over 60% in size
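Luminescent ATP read-out (CellTiter-Glo) measures survival of drug-naive KB-3-1 cells after 72 h compound exposure at 37 °C. Titration series was screened from lowest to highest concentration, with DMSO vehicle plates as background controls.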
HT1080 IDH1KD tx: qHTS for induction of synthetic lethality in tumor cells producing 2HG: qHTS for the HT-1080-IDH1KD cell line; HT-1080 IDH1 knockdown viability, ATP luminescence, 48 h; Potency, µM (top dose mostly 46.1 µM), for inactives: at the highest dose activity, negative = toxicity, most hits filed as cytotoxic; 360,000 compounds, 2% hits;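 further: 0% = DMSO wells and -100% = cell-free medium wells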
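HT-1080-IDH1KD cells (IDH1 knocked down), 750/well in RPMI with 5% FBS, treated with compound 48 h at 37 degrees C. Viability by CellTiter-Glo luminescence, normalised to DMSO and no-cell wells; concentration-response curves classed.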
* marks the source's active call; other numbers are inactive results; ! = not confirmed by another sample; [ ] = dose if it differs, or a comment. The call rests on the fitted dose curve; in most records, active means well fitted curve in the direction sought with a large enough effect; inconclusive means small, poorly fitted or top-dose-only effect, or another doubt; inactive means no such curve, though single readings can be large; an effect the other way counts as inactive or inconclusive. Potency means the concentration at half of the fitted maximal effect.

For O=C(N[C@H]1CCC(=O)N([C@H](CSc2ccccc2)Cc2ccccc2)CC1)OCc1ccccc1 the results were KB-V1 MDR tox 18µM*!, S2 tox inconclusive, ATXN2 expr inh -20%, HT1080NT lethal -9%, KB-3-1 tox inconclusive and HT1080 IDH1KD tx -11%.
CCOCCn1c(N2CCCN(C)CC2)nc2ccccc21 was read as S2 tox inactive and ATXN2 expr inh 3%.
O=S(=O)(c1ccccc1S(=O)(=O)N1CCCCC1)N1CCCCC1 was read as KB-V1 MDR tox 15µM*, S2 tox inactive, ATXN2 expr inh 12%, HT1080NT lethal inconclusive, KB-3-1 tox inactive and HT1080 IDH1KD tx -22%.
Screening CCOC(=O)c1c(NC(=O)CSc2nnnn2-c2ccccc2)sc2c1CC(C)(C)NC2(C)C returned KB-V1 MDR tox inactive, S2 tox inconclusive, ATXN2 expr inh inconclusive, HT1080NT lethal inconclusive, KB-3-1 tox inactive and HT1080 IDH1KD tx 23µM*.
C(=C\c1cnc2ccccc2n1)/c1ccc2c(c1)OCO2 was read as KB-V1 MDR tox inactive and KB-3-1 tox inconclusive.
COc1cc(OC)cc(C(=O)NNC(=O)c2nn(C)c(=O)c3ccccc23)c1 was read as KB-V1 MDR tox 13µM*, S2 tox inactive, ATXN2 expr inh -2%, HT1080NT lethal 15%, KB-3-1 tox inconclusive and HT1080 IDH1KD tx 23%.
For Cc1cc(C)n(-c2nnc3n2N=C(c2c[nH]c4ccccc24)CS3)n1 the results were KB-V1 MDR tox inconclusive, S2 tox inactive, ATXN2 expr inh -29%, HT1080NT lethal inconclusive, KB-3-1 tox 7.3µM* and HT1080 IDH1KD tx 15µM*.
For Cc1cccc(CNCCn2cc(C(=O)Nc3ccccc3)nn2)c1 the results were S2 tox inactive.
For C/C(Cl)=C\Cn1c(O)c(N=NC(N)=S)c2ccccc21 the results were KB-V1 MDR tox 9.2µM*, ATXN2 expr inh 24µM*, HT1080NT lethal -30%, KB-3-1 tox inconclusive and HT1080 IDH1KD tx -24%.
For Nc1ccn(C2CO[C@H](CO)O2)c(=O)n1 (stereo partly drawn) the results were S2 tox inactive and ATXN2 expr inh -3%.
Screening O=C(CSc1nnc(Cc2cccs2)n1C1CCCCC1)N1CCCc2ccccc21 returned KB-V1 MDR tox 21µM*, S2 tox inactive, ATXN2 expr inh 8%, HT1080NT lethal -15%, KB-3-1 tox inconclusive and HT1080 IDH1KD tx inconclusive.
Screening COc1ccc(C2(C)NC(=O)N(CC(=O)c3cc(C)n(C4CC4)c3C)C2=O)cc1OC (stereo not drawn) returned KB-V1 MDR tox 23µM*, S2 tox inconclusive, ATXN2 expr inh -7%, HT1080NT lethal 5%, KB-3-1 tox inconclusive and HT1080 IDH1KD tx 2%.
`O=C(Nc1ccccc1N1CCN(C(=O)c2ccc(Cl)cc2)CC1)c1ccc([N+](=O)[O-])o1` gave KB-V1 MDR tox inconclusive, S2 tox inconclusive, ATXN2 expr inh inconclusive, HT1080NT lethal inconclusive, KB-3-1 tox 21µM* and HT1080 IDH1KD tx inconclusive.
For O=C(CCn1c(=O)oc2ccccc21)N1CCN(c2ccccc2F)CC1 the results were KB-V1 MDR tox 23µM*, S2 tox inactive, ATXN2 expr inh 6%, HT1080NT lethal 9%, KB-3-1 tox inactive and HT1080 IDH1KD tx 6%.
O=S(=O)(c1ccc2c(c1)OCCO2)N1CCC(c2nc3ccccc3[nH]2)CC1 was read as KB-V1 MDR tox 15µM*, S2 tox inactive, ATXN2 expr inh -22%, HT1080NT lethal -5%, KB-3-1 tox inconclusive and HT1080 IDH1KD tx inconclusive.
For C=CCSc1nnc(NC(=O)CSc2nc(CCC)cc(=O)[nH]2)s1 the results were KB-V1 MDR tox 21µM*, S2 tox inactive, ATXN2 expr inh -4%, HT1080NT lethal -28%, KB-3-1 tox inconclusive and HT1080 IDH1KD tx -19%.
For COc1cccc(NC(=O)N2CCc3nc(Nc4cc(Cl)cc(Cl)c4)ncc3C2)c1 the results were KB-V1 MDR tox inactive, S2 tox inconclusive, ATXN2 expr inh 0%, HT1080NT lethal inconclusive, KB-3-1 tox inconclusive and HT1080 IDH1KD tx -13%.
`N#Cc1ccc(OCC(=O)N(C2CCCCC2)C2CCS(=O)(=O)C2)cc1` (stereo not drawn) gave KB-V1 MDR tox inactive, S2 tox inactive, ATXN2 expr inh -1%, HT1080NT lethal -11%, KB-3-1 tox inactive and HT1080 IDH1KD tx 9%.
Screening CCN(c1ccccc1)S(=O)(=O)c1ccc(C(=O)NC2CCN(Cc3ccccc3)CC2)cc1 returned KB-V1 MDR tox inconclusive, S2 tox inconclusive, ATXN2 expr inh inconclusive, HT1080NT lethal -17%, KB-3-1 tox 16µM* and HT1080 IDH1KD tx inconclusive.
`Cc1ccc(NC(=O)C2CCN(C(=O)c3cnn(-c4ccccc4)c3-n3cccc3)CC2)cc1` gave KB-V1 MDR tox inactive, S2 tox inactive, ATXN2 expr inh -17% and KB-3-1 tox inconclusive.
Screening COc1ccc(CCN2C(=O)c3cccnc3C2=O)cc1OC returned KB-V1 MDR tox inactive, S2 tox inactive, ATXN2 expr inh -6%, HT1080NT lethal 9%, KB-3-1 tox inactive and HT1080 IDH1KD tx 11%.
Screening CNc1nc(Cl)nc2c1ncn2-c1ccccc1 returned KB-V1 MDR tox 6.5µM*, S2 tox inactive, ATXN2 expr inh 0%, HT1080NT lethal -12%, KB-3-1 tox 15µM* and HT1080 IDH1KD tx -9%.
CN(C)S(=O)(=O)c1cccc(NC(=O)c2ccc(COc3ccccc3)cc2)c1 was read as KB-V1 MDR tox inconclusive, S2 tox 13µM*, ATXN2 expr inh inconclusive, HT1080NT lethal inconclusive, KB-3-1 tox inconclusive and HT1080 IDH1KD tx -1%.
For COc1cccc(NC(=O)CSc2nc3ccccc3c(=O)n2Cc2cccs2)c1 the results were KB-V1 MDR tox 5.2µM*, S2 tox inactive, ATXN2 expr inh 4%, HT1080NT lethal 10%, KB-3-1 tox inactive and HT1080 IDH1KD tx -1%.
Screening CCOC(=O)[C@]12CCCC=C1N(CCc1ccc(OC)c(OC)c1)C(=O)[C@H](CC(=O)NCC13CC4CC(CC(C4)C1)C3)C2 returned KB-V1 MDR tox inconclusive, HT1080NT lethal -21%, KB-3-1 tox inconclusive and HT1080 IDH1KD tx inconclusive.

Screens: PubChem, National Center for Advancing Translational Sciences (NCATS)
